In PubChem BioAssay (EPA / NIEHS):
Where “and” joins values, the source holds several entries; their conditions need not be identical. Identical values can stand only once. Inconclusive results are not listed. Calls of active or inactive are those of the source. How the source made its calls: active means hit-call score of the fitted dose curve at least 0.9, where 1 is the maximum; inconclusive means response in the unintended direction; inactive means score below 0.9.

What follows are molecules tested against D(1A) dopamine receptor (Homo sapiens) (UniProt P21728) (assay: NVS_GPCR_hDRD1: NovaScreen (NVS) G Protein-Coupled Receptor Assay for human Dopamine Receptor D1 (DRD1) (AID 2283269)).
Sequence of D(1A) dopamine receptor (Homo sapiens) (P21728 whole entry, looked up): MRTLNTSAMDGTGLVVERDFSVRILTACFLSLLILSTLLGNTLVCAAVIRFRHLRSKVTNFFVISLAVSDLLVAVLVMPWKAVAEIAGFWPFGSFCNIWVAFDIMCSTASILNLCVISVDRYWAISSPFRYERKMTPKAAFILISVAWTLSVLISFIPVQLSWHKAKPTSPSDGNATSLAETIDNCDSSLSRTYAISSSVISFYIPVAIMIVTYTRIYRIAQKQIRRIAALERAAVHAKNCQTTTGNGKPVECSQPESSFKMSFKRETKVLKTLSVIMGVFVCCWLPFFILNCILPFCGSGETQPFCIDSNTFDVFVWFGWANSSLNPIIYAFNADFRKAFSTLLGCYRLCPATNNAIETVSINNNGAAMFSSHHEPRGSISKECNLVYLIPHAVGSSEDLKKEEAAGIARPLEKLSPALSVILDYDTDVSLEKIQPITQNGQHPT
Experimental: NVS_GPCR_hDRD1 is a biochemical, single-readout assay that uses extracted gene-proteins from HEK293 in a cell-free assay. Measurements were taken 1 hour after chemical dosing in a 96-well plate.NVS_GPCR_hDRD1 is one of one assay component(s) measured or calculated from the NVS_GPCR_hDRD1 assay. It is designed to make measurements of radioligand binding, a form of binding reporter, as detected with scintillation counting signals by Filter-based radiodetection technology.Data from the assay component NVS_GPCR_hDRD1 was analyzed into 1 assay endpoint. This assay endpoint, NVS_GPCR_hDRD1, was analyzed in the positive analysis fitting direction relative to DMSO as the negative control and baseline of activity. Using a type of binding reporter, loss-of-signal activity can be used to understand changes in the binding as they relate to the gene DRD1. Furthermore, this assay endpoint can be referred to as a primary readout, because the performed assay has only produced 1 assay endpoint. To generalize the intended target to other relatable targets, this assay endpoint is annotated to the gpcr intended target family, where the subfamily is rhodopsin-like receptor.
Binding assays used specific radioligands (tritiated, iodinated) with non-radioactive competitive displacement ligands in agonist or antagonist protocols (as indicated) and various reference compounds and inhibitors to titrate specific binding to receptors and transporters. Most enzyme assays (CYPs, kinases, phosphatases, proteases, HDACs) used recombinant protein and specific substrates (fluorescence mostly, some colorimetric and radioactive) and inhibitors, followed by a biochemical separation of substrate and product. All assays for the biochemical HTS were initially run in duplicate at a single concentration (10 uM for CYP450 assays and 25 uM for all others). […] Each assay was run with positive and negative controls, and concurrent controls on every plate. The follow-up (secondary) screen tested active chemical-pairs in concentration series, as well as a few additional assays not tested in the primary screen, some selected negative inactives, and several cases re-run in the concentration series for confirmatory purposes.

| Structure (SMILES) | outcome | AC50 |
| --- | --- | --- |
| COc1ccc(C(c2ccc(OC)cc2)C(Cl)(Cl)Cl)cc1 | inactive | – |
| COP(=S)(OC)Oc1nc(Cl)c(Cl)cc1Cl | – | 12.6 µM (active) |
| CO/C=C(/C(=O)OC)c1ccccc1Oc1cc(Oc2ccccc2C#N)ncn1 | inactive | – |
| C#CCOS(=O)OC1CCCCC1Oc1ccc(C(C)(C)C)cc1 (stereo not given) | – | 25 µM (active) |
| C=CCC1=C(C)C(OC(=O)C2C(C=C(C)C)C2(C)C)CC1=O (stereo not given) | – | 41.6 µM (active) and 29.3 µM (active) |
| CC1COC(Cn2cncn2)(c2ccc(Oc3ccc(Cl)cc3)cc2Cl)O1 (stereo not given) | – | 6.97 µM (active) |
| CCCCNC(=O)OCC#CI | – | 15.3 µM (active) and 9.21 µM (active) |
| C=CCC1=C(C)[C@@H](OC(=O)[C@@H]2[C@@H](C=C(C)C)C2(C)C)CC1=O | – | 25 µM (active) |
| CN(C)C(=S)SSC(=S)N(C)C | – | 4.51 µM (active) |
| O=C(Nc1ccccc1)Nc1ccnc(Cl)c1 | – | 14.5 µM (active) |
